# In ChEMBL document CHEMBL4513135, “CO-ADD screening of IQOG CSIS (Spain) compounds”:
# Potency and affinity values are given separately.
# System: Cryptococcus neoformans
# Settings: Concentration 32 ug.mL-1; ASSAY_TEST Inhibition of Fungal Growth; detection method Resazurin; Absorption (OD600-OD570); plate type 384well; NBS; CORNING #3640
row,Compound,Inhibition [%]
1,O=C(Cc1c[nH]c2ccccc12)NN=Cc1ccccc1,-1.93
2,CS(=O)(=O)O[C@H]1CC[C@H](OS(C)(=O)=O)CC1,-30.83
3,Cc1ccc(S(=O)(=O)N[C@H]2CC[C@H](O)CC2)cc1,-40.23
4,O=C(O)/C(=C\c1ccccc1)NC(=O)c1ccccc1,-3.88
5,C#CCNc1ncccn1,-63.47
6,CCOC(=O)C1=C(C)OC(N)=C(C#N)C1c1cccs1 (stereo not given),-27.56
7,CCOC(=O)C1=C(C)Nc2nc3c(c(N)c2C1c1ccc([N+](=O)[O-])cc1)CCCC3.Cl (stereo not given),-58.17
8,COc1nc2ccccc2cc1C=O,-2.5
9,COc1ccc(C=C2N=C(c3ccccc3)SC2=O)cc1,-2.03
10,Cc1n[nH]c2c1C(c1ccc([N+](=O)[O-])cc1)C(C#N)=C(N)O2 (stereo not given),-4.51
11,Nc1c2c(nc3c1C(c1ccccc1)c1ccc4ccccc4c1O3)CCCC2 (stereo not given),5.07
12,N#Cc1c(Cl)nc(Sc2ccccc2)c(C#N)c1-c1ccccc1,-38.87
13,CCOC(=O)C1=C(C)OC(N)=C(C#N)C1c1cccnc1 (stereo not given),-18.71
14,COc1ccc2c(c1)cc(CN(C)Cc1cn(Cc3ccccc3)nn1)n2C,-55.57
15,Cn1c(C(=O)O)cc2cc(OCCCC3CCN(Cc4ccccc4)CC3)ccc21,-100.02
16,O=Cc1c[nH]c2ccccc12 [3-FORMYLINDOLE],-4.21
17,CCOC(=O)c1c(C)nc(N)c(C#N)c1-c1cccs1,-31.89
18,Br.C#CCNCC,-9.78
19,COc1ccc2c(c1)cc(C(=O)Nc1ccccc1)n2C,-38.47
20,COc1nc(N)c(C#N)c(-c2ccccc2)c1C#N,-13.41

row,Compound,Inhibition [%]
1,Nc1c2c(nc3c1C(c1ccc(Cl)c(Cl)c1)c1ccc4ccccc4c1O3)CCCC2 (stereo not given),-2.87
2,COC(=O)C(NC(=O)c1ccccc1)=C(C)c1ccccc1,-1.2
3,CC1=NC(=Cc2ccccc2)C(=O)S1,-6.24
4,NNC(=O)Cc1c[nH]c2ccccc12,-6.14
5,CC1=NC(=Cc2ccc([N+](=O)[O-])cc2)C(=O)O1,-1.41
6,COc1ccc(C2C(C#N)=C(N)Oc3c2ccc2ccccc32)cc1 (stereo not given),-40.73
7,Cc1ccc(-c2c(C#N)c(N)nc3c2S(=O)(=O)OC3(C)C)cc1,-1.83
8,COc1nc(NC(C)=O)c(C#N)c(-c2ccccc2)c1C#N,-37.64
9,COC(=O)C1CCN(Cc2ccccc2)CC1,-2.37
10,COc1nc2ccc(C)cc2cc1C=O,-4.83
11,N#Cc1c(N)nc(NCCC2CCN(Cc3ccccc3)CC2)c(C#N)c1-c1ccccc1,-17.88
12,Cn1cc(/C=C2\NC(=S)NC2=O)c2ccccc21,-4.32
13,CC1CC(=O)Nc2c1c(Cl)nc1nc3c(c(N)c21)CCCC3 (stereo not given),-92.92
14,N#CC1(Br)C(=NBr)Oc2ccc3ccccc3c2C1c1ccc([N+](=O)[O-])cc1 (stereo not given),-71.87
15,COc1ccc(-c2cc(-c3cc4ccc(OC)cc4nc3Cl)cc(=O)[nH]2)cc1,-66.65
16,O=C(N[C@H]1CC[C@H](O)CC1)c1ccccc1,-38.05
17,COc1ccc2c(c1)cc(CNc1ccccc1)n2C,-85.66
18,Nc1c2c(nc3c1C(c1ccc([N+](=O)[O-])cc1)c1c(ccc4ccccc14)O3)CCCC2 (stereo not given),-0.47
19,CCOC(=O)C1=C(C)OC(N)=C(C#N)C1c1ccc(OC)cc1 (stereo not given),-5.46
20,C#CCN(C)c1nc(Cl)c(C#N)c(-c2ccccc2)c1C#N,-24.12
